Measured values published in PubChem BioAssay.
The source made the active and inactive calls.

Test: change in splice reporter luminescence, either direction, cell-based, HEK293, spliceosome inhibition project, primary screen (AID 1101);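 note: HEK293 cells carrying a splicing-competent luciferase reporter gene; test concentration not given here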
Details: HEK293 splicing luciferase reporter, 24 h, higher = more signal, called active from +8 up or from −8 down

z-score, inactive:
CCCCOC(OCCCC)C(O)CSc1ccc2ccccc2c1 (stereo unspecified) -0.0185, CCOC(=O)CCN1C(=O)[C@H]2[C@H]3[C@H](O)[C@H](O)CC(=O)[C@@H]3CC[C@H]2C1=O 0.283, CON=C(C)CCN1CCCc2nc(C)c(C)cc21 0.205, COC(=O)CC=C1c2ccccc2[C@H](OC)[C@H]1C 0.0124, C=CC[C@@H]1C=C[C@H](ON=C[C@@H](NS(=O)(=O)c2ccc(C)cc2)[C@H](C)C=CCC(=O)OC)[C@@H](CO)O1 0.463, O=C1C=C[C@@H](O)[C@@H]2[C@@H]3C(=O)N(c4cccc(Oc5ccccc5)c4)C(=O)[C@@H]3CC[C@@H]12 -0.856, C=CC[C@@H]1C=C[C@H](Oc2ccc(C)cc2)[C@@H](COC(=O)NCc2cccc3ccccc23)O1 -0.566, O=C1[C@H]2[C@H]3[C@H](O)[C@H](O)CC(=NOCc4ccccc4)[C@@H]3CC[C@H]2C(=O)N1c1cccc(Oc2ccccc2)c1 -0.055, CCCC[C@H]1CN2[C@@H](CC[C@@H](C)[C@@H]2c2ccc(Br)cc2)C(=O)O1 0.541, CCOC(=O)[C@H](Cc1ccccc1)NC(=O)CCC1CC(OC(=O)NCc2cccc3ccccc23)CC2(CCCC(COC(=O)NCc3ccc4c(c3)OCO4)O2)O1 (stereo partly specified) 0.277, CC(C)(C)N1C(=O)[C@H]2[C@H]3[C@H](O)[C@H](O)CC(=NNC(=O)OCc4ccccc4)[C@@H]3CC[C@H]2C1=O 0.305, COc1ccc(OC[C@@H]2CC3[C@@H](c4ccc(Br)cc4)[C@H](C)CC[C@H]3C(=O)O2)cc1 (stereo partly specified) -0.823, CC(C)=CCCC(C)=CCON=C1C[C@@H](O)[C@@H](O)[C@@H]2[C@@H]3C(=O)N(c4cccc(Oc5ccccc5)c4)C(=O)[C@@H]3CC[C@H]12 0.467, CCN1C(=O)[C@H]2[C@H]3[C@H](O)[C@H](O)CC(=NO[C@H](C)c4cn([C@H](CO)Cc5ccccc5)nn4)[C@@H]3CC[C@H]2C1=O -0.05, C#CCCCON=C1C[C@@H](O)[C@@H](O)[C@@H]2[C@@H]3C(=O)N(C[C@@H]4CCCO4)C(=O)[C@@H]3CC[C@@H]12 -0.28, COC(=O)CC=C[C@@H](C)[C@@H](C=NOC[C@@H](O)COCc1ccco1)NS(=O)(=O)c1ccc(C)cc1 0.46, CC(=O)OC[C@H]1O[C@H](CC=NO[C@@H](C)c2cn([C@H](CO)Cc3ccccc3)nn2)C=C[C@@H]1OC(C)=O -1.54, CCc1cc2c(nc1CC)CCN(CCC(C)=NO[C@@H]1O[C@H](COC(C)=O)[C@@H](OC(C)=O)[C@H](OC(C)=O)[C@H]1OC(C)=O)C2 -0.763, CC(C)(C)N1C(=O)[C@H]2[C@@H]3C(=CC[C@H]2C1=O)C(=O)[C@H]1O[C@H]1[C@H]3O 3.47, CC(C)=NOC(C)CN1CCCCc2nc(C)c(C)cc21 (stereo unspecified) 0.19, Cc1ccc2[nH]c3nc(CCCn4ccnc4-c4ccccc4)nnc3c2c1 -0.128, COc1ccc(COC(=O)NN=C2C[C@@H](O)[C@@H](O)[C@@H]3[C@@H]4C(=O)N([C@@H](C)c5ccccc5)C(=O)[C@@H]4CC[C@H]23)cc1 0.445, COC(=O)CC=C[C@@H](C)[C@@H](C=NOC(C)CN1CCCCc2nc(C)c(C)cc21)NS(=O)(=O)c1ccc(C)cc1 (stereo partly specified) -0.182, CO[C@@H]1COC(=O)[C@H](CCSC)NC(=O)CC=C[C@@H](C)COC(=O)[C@@H]2CCCN2C(=O)CC=C[C@H]1C -0.595, COC(=O)[C@H](C)NC(=O)CC=C[C@@H](C)[C@@H]1C=C[C@H](O)[C@@H](CO)O1 0.386, CO[C@@H](C(C)C)[C@@H](C)C1OC(=O)CC1O (stereo partly specified) 0.94, COc1ccc(OC[C@@H](CO)OC)cc1 1.18, COC(=O)[C@H](C)NC(=O)CCC1CC(OC(=O)NCc2ccc3c(c2)OCO3)CC2(CCCC(COC(=O)NCCC(C)C)O2)O1 (stereo partly specified) 0.0265, COc1cccc([C@H]2Oc3ccc(OC)cc3C(=NO[C@@H](C)c3cc(-c4c(C)cc(C)cc4C)no3)[C@@H]2O)c1 -0.328, CCOC(=O)CCN1C(=O)[C@H]2[C@H]3[C@H](O)[C@H](O)CC(=NNC(=O)OCC)[C@H]3CC[C@H]2C1=O -0.24, O=C1[C@H]2[C@H]3[C@H](O)[C@H](O)CC(=NOC[C@@H](O)COCc4ccco4)[C@@H]3CC[C@H]2C(=O)N1Cc1ccc2c(c1)OCO2 -0.119, CC(=O)OC[C@H]1O[C@H](CC=NO[C@@H](C)c2cc(-c3c(C)cc(C)cc3C)no2)C=C[C@@H]1OC(C)=O 0.708, CCO[C@H](c1cc(OC)cc([N+](=O)[O-])c1OC)[C@H](C)[C@@H](OC)[C@H](C)C=CCC(=O)OC -0.188, COC(=O)[C@H](C)NC(=O)CCC1CC(OC(=O)NCc2ccc3c(c2)OCO3)CC2(CCCC(COC(=O)NCCc3ccc(Cl)cc3)O2)O1 (stereo partly specified) -0.51, COc1ccc(COC(=O)NN=C2C[C@@H](O)[C@@H](O)[C@@H]3[C@@H]4C(=O)N(c5cccc(Oc6ccccc6)c5)C(=O)[C@@H]4CC[C@H]23)cc1 -1.27, COc1cccc([C@H]2Oc3ccc(OC)cc3C(=NOCC[C@@H]3C=C[C@H](OC(C)=O)[C@@H](COC(C)=O)O3)[C@@H]2O)c1 -0.019
